Here are results for 13 compounds from PubChem BioAssay (NCATS).

The structures appear in SMILES notation. Records with an inconclusive call do not appear. Calls of active or inactive are those of the source. Calls follow the shape of the dose curve; as a rule, active = well fitted inhibition curve with a large enough effect; inconclusive = small, poorly fitted or top-dose-only effect; inactive = flat fitted curve, though single readings scatter.

What all share (assay): qHTS profiling for inhibitors of Plasmodium falciparum proliferation (AID 504749); also: nearly all actives have a fitted effect of over 60% in size
What all share (conditions): P. falciparum in erythrocytes, SYBR Green DNA, 72 h; series mostly up to 28.7 µM

In one test the test system is CP269. Put shortly:
(§1)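 Each compound contacts P. falciparum-infected red blood cells for 72 h at 37 C; lysis buffer (Tris, EDTA, saponin, Triton X, SYBR Green I) is added and fluorescence measured next morning; values normalized to controls.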

The next test relates to CP286. The essentials:
as §1

In a further test the test system is CP297. Put shortly:
as §1

For another test, the system named is CP305. Put shortly: as §1
In a further test the test system is CP315. The essentials:
as §1

The next test concerns CP325. Put shortly: as §1
Another test deals with CP329. Put shortly: as §1
The subject of another test is CP335. The essentials: as §1
In the next test the test system is DFO2036. The essentials: as §1
The subject of the next test is DIV14. The essentials: as §1
The test system of the next test is DIV17. The essentials: as §1
The subject of a further test is DIV30. Put shortly:
as §1

A further test deals with Dd2. The essentials: as §1
In a further test the test system is ECU. Put shortly: as §1
Another test concerns FAB9. The essentials:
as §1

Another test has as its system GB4. The essentials:
as §1

The test system of the next test is HB3. The essentials: as §1
The test system of a further test is ICS. Put shortly:
as §1

A further test deals with JCK. Put shortly: as §1
In the next test the test system is CP291. Put shortly:
as §1
Potency is read from the fitted curve at half-maximal effect.

For the compound `O=C(O)CCC(=O)C(=O)O`, the Potency entry with CP269, in the test with CP286, in the test with CP297, in the test on CP305, in the test with CP315 and with CP325 was “inactive” in each case. The Potency result in the test on CP329, in the test with CP335, in the test with DFO2036, with DIV14, with DIV17 and in the test with DIV30 was “inactive” each time. For the same compound, the Potency result in the test on Dd2, in the test with ECU, with FAB9, in the test with GB4, in the test with HB3 and in the test on ICS was “inactive” in each case. Also, the Potency result in the test with JCK was “inactive”.
Regarding `C#C[C@]1(O)CC[C@H]2[C@@H]3CCC4=CCCC[C@@H]4[C@H]3C(=C)C[C@@]21CC`, the Potency result in the test on CP269, in the test with CP291, with CP297, in the test on CP315, with CP325 and in the test on CP329 was “inactive” throughout. In addition, the Potency entry in the test with DIV14, in the test on DIV17, with DIV30, in the test with Dd2, in the test on FAB9 and in the test with GB4 was “inactive” each time. Moreover, the Potency result with HB3 and in the test on JCK was “inactive” each time. Besides, the Potency in the test on ICS was 10 µM (active).
Take `IC(I)I`: the Potency result with CP269, in the test on CP286, in the test with CP297, in the test on CP315, in the test with CP325 and with CP329 was “inactive” each time. In addition, the Potency entry with CP335, with DFO2036, in the test on DIV17, with DIV30, in the test on Dd2 and in the test with ECU was “inactive” throughout. For the same compound, the Potency entry in the test with FAB9, in the test on GB4, in the test with HB3, with ICS and in the test on JCK was “inactive” throughout.
Turning to `Clc1cc(Cl)c(OCC#CI)cc1Cl`, the Potency in the test with CP291 was 8.49 µM (active); with DIV14, 9.53 µM (active); in the test with DIV17 it was 13.5 µM (active); with GB4 it was 10.7 µM (active); in the test with ICS, 7.94 µM (active). In addition, the Potency result with CP315 was “inactive”.
Turning to `CCCCCCCC(=O)O`, the Potency entry in the test on CP269, in the test on CP286, in the test with CP297, with CP305, with CP315 and in the test with CP325 was “inactive” in each case. Besides, the Potency entry with CP329, in the test with CP335, in the test with DFO2036, with DIV14, in the test on DIV17 and in the test on DIV30 was “inactive” each time. In addition, the Potency result in the test on Dd2, in the test with ECU, with FAB9, in the test with GB4, in the test with HB3 and in the test on ICS was “inactive” throughout. The Potency result in the test with JCK was “inactive”.
As for `Nc1c(Br)cc(Br)cc1CNC1CCC(O)CC1` (stereo not drawn), the Potency entry with CP269, in the test on CP291, with CP297, in the test with CP305, in the test with CP315 and in the test with CP325 was “inactive” each time. Also, the Potency result with CP329, in the test on DFO2036, with DIV14, in the test with DIV17, in the test on DIV30 and in the test on Dd2 was “inactive” throughout. Moreover, the Potency result with ECU, with FAB9, with HB3 and with JCK was “inactive” throughout.
`O=C(Nc1cccc(C(F)(F)F)c1)c1cc(Br)cc(Br)c1O`: the Potency is 12 µM (active) with CP291; 15.1 µM (active) with CP315; 10 µM (active) with DFO2036; 13.5 µM (active) in the test with DIV14; 13.5 µM (active) in the test on DIV17; 13.5 µM (active) with DIV30. Besides, the Potency with ECU is 10 µM (active); with ICS, 8.91 µM (active); in the test with JCK it was 10 µM (active).
In the case of `CC(Cc1ccc(O)c(O)c1)C(C)Cc1ccc(O)c(O)c1` (stereo not drawn), the Potency result in the test on CP291, in the test on CP305, in the test on CP315, in the test with CP325, in the test on CP329 and with CP335 was “inactive” throughout. For the same compound, the Potency result with DFO2036, in the test on DIV30, in the test on ECU, in the test with FAB9, in the test with HB3 and in the test on JCK was “inactive” throughout. Besides, the Potency in the test with ICS is 10 µM (active).
For the compound `CC1(C)C(C=C(Cl)Cl)C1C(=O)OCc1cccc(Oc2ccccc2)c1` (stereo not drawn), the Potency result with CP269, in the test with CP291, with CP297, with CP305, in the test on CP315 and with CP325 was “inactive” in each case. The Potency result with CP329, with CP335, in the test on DFO2036, in the test with DIV14, in the test on DIV17 and in the test on DIV30 was “inactive” throughout. The Potency result in the test on ECU, in the test with FAB9, in the test with GB4, in the test on HB3 and with JCK was “inactive” each time.
Take `CC(=O)Oc1cc(C)c(OC(C)=O)c2ccccc12`: the Potency in the test on CP325 was 15.1 µM (active); in the test on DIV14 it was 6.01 µM (active); in the test with DIV17, 6.75 µM (active); with GB4, 7.57 µM (active); in the test on ICS, 6.31 µM (active).
`CCOC(=O)C1=C(C)NC(C)=C(C(=O)OCC)C1c1ccccc1C=CC(=O)OC(C)(C)C`: the Potency with CP269 was 15.1 µM (active); in the test on CP291 it was 12 µM (active); in the test with CP297, 16.9 µM (active); in the test with CP315, 10.7 µM (active); with CP325, 12 µM (active); in the test with CP335, 10.7 µM (active). The Potency with DFO2036 was 11.2 µM (active); in the test with DIV14 it was 12 µM (active); in the test on DIV17 it was 15.1 µM (active); with DIV30 it was 13.5 µM (active); in the test on FAB9 it was 11.2 µM (active); with GB4, 10.7 µM (active). For the same compound, the Potency was 12.6 µM (active) with HB3 and 4.47 µM (active) in the test with ICS. Moreover, in the test on JCK, the Potency result was “inactive”.
Take `CN(C)CCCN1c2ccccc2C(C)(C)c2ccccc21`: the Potency entry in the test on CP269, in the test with CP286, in the test with CP297, in the test on CP305, in the test with CP315 and in the test with CP325 was “inactive” in each case. For the same compound, the Potency result with CP329, in the test with DFO2036, with ECU, with FAB9, in the test with HB3 and in the test on JCK was “inactive” each time. Also, the Potency in the test on DIV14 is 8.49 µM (active); with DIV17, 4.78 µM (active).
With `CCN(CC)CCOc1ccc(-c2nc3cc(Cl)ccc3s2)cc1`, the Potency result in the test with CP269, in the test on CP291, with CP297, with CP305, with CP315 and in the test on CP325 was “inactive” each time. Besides, the Potency entry in the test with CP329, in the test on DIV30, in the test with FAB9, in the test on HB3 and in the test on JCK was “inactive” in each case. The Potency is 15.1 µM (active) in the test with DIV17 and 16.9 µM (active) in the test on GB4.
